The source of these data is PubChem BioAssay (Tox21).

Assay [1] can be described thus: qHTS assay to identify small molecule antagonists of the estrogen related receptor (ERR) signaling pathway from Tox21 library - cell viability counter screen (AID 1224834). Also: nearly all actives have a fitted effect of over 30% in size. In short, it runs like this:
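Fluorescence from CellTiter-Fluor gives the viability read-out, taken 30 min after reagent addition. Before that, ERR cells seeded 6 h earlier were incubated with compounds for 17.5 h at 37 C.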

Assay [2] deals with Luciferin 4-monooxygenase (Photinus pyralis) (UniProt P08659). As to the kind of experiment: qHTS assay to identify small molecule inhibitors of firefly luciferase (AID 1224835). Also: nearly all actives have a fitted effect of over 25% in size. In short, it runs like this: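 Quantitative HTS format; KM concentrations of both substrates. Purified P. pyralis FLuc activity quantified from luminescence images.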
Chain of Luciferin 4-monooxygenase (Photinus pyralis) (P08659 whole entry, looked up): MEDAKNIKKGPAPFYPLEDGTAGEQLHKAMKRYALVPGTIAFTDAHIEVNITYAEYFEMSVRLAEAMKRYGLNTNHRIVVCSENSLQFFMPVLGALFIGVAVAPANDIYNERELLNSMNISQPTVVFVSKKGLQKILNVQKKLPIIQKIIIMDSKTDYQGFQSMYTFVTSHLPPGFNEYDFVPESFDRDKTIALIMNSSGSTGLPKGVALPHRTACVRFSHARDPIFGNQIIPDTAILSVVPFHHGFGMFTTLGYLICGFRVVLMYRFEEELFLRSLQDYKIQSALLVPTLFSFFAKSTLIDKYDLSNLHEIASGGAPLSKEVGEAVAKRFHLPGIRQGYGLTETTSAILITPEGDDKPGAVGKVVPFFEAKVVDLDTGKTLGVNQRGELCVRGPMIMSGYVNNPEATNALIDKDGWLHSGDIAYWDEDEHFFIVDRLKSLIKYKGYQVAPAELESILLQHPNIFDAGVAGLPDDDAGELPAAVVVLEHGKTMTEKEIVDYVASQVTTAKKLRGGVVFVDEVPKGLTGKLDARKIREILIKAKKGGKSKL
Assay [3] is described as follows: qHTS assay to identify small molecule agonists of the constitutive androstane receptor (CAR) signaling pathway - cell viability counter screen (AID 1224836). Also: nearly all actives have a fitted effect of over 45% in size. In outline:
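Fluorescence from CellTiter-Fluor indicates live cells after 23 h exposure. The human hepatoma line expresses hCAR and a CYP2B6-2.2kb reporter. Incubation medium contains 0.75 uM PK11195 (final).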

A short description of assay [4]: qHTS assay to identify small molecule antagonists of the constitutive androstane receptor (CAR) signaling pathway - cell viability counter screen (AID 1224837). Also: nearly all actives have a fitted effect of over 45% in size. In short, it runs like this: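 HepG2-CYP2B6-hCAR cells, 2500/well, 4 hr pre-incubation; compound titration, 15 conc.; CITCO 50 nM final; 23 hr, 37 C/5% CO2; CellTiter-Fluor, fluorescence intensity.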
Assay [5] in a line: qHTS assay to identify small molecule antagonists of the estrogen related receptor signaling pathway with the pleiotropic PPARgamma coactivator (PGC) from Tox21 10K library - cell viability counter screen (AID 1224840; active = well fitted cell-killing curve with a large enough effect in the repeat runs, not every such curve was filed as active; also: nearly all actives have a fitted effect of over 40% in size). In outline: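 PGC/ERR cells, 2,000/well; 6 h pre-incubation 37 C/5% CO2; cpd in DMSO via pin tool; 17.5 h 37 C; CellTiter-Fluor, 30 min; fluorescence.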
In assay [6] the target is Thyrotropin receptor (Homo sapiens) (UniProt P16473). As to the kind of experiment: qHTS assay to identify small molecule agonists of the thyroid stimulating hormone receptor (TSHR) signaling pathway (AID 1224843; calls by dose curve; also: nearly all actives have a fitted effect of over 45% in size). In short, it runs like this:
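Cell line HEK293 with TSHR; density 800/well. Exposure 30 min RT. Readout HTRF cAMP (cAMP-d2/anti-cAMP-cryptate), 1 h RT before reading.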

In assay [7] the target is Nuclear receptor subfamily 1 group I member 3 (Homo sapiens) (UniProt Q14994). As to the kind of experiment: qHTS assay to identify small molecule antagonists of the constitutive androstane receptor (CAR) signaling pathway (AID 1224838).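 Also: HepG2 cells stably expressing hCAR with CYP2B6 luciferase reporter stimulated by CITCO; nearly all actives have a fitted effect of over 40% in size.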 In short, it runs like this:
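HepG2-CYP2B6-hCAR cells; 4 h pre-incubation; cpd (15 conc) + CITCO 50 nM final; 24 h, 37 C/5% CO2; ONE-Glo, luminescence.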

Assay [8] shares this target. Kind of assay: qHTS assay to identify small molecule agonists of the constitutive androstane receptor (CAR) signaling pathway (AID 1224839). Also: nearly all actives have a fitted effect of over 15% in size. In outline: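 Stable hCAR/CYP2B6-2.2kb HepG2 line in DMEM with 10% FBS; compounds (15 concentrations) and 0.75 uM PK11195 final, 24 h at 37 C/5% CO2, then ONE-Glo luminescence after 30 min.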
Assay [9] is described as follows: qHTS assay to identify small molecule antagonists of the estrogen related receptor signaling pathway with the pleiotropic PPARgamma coactivator (PGC) from Tox21 10K library (AID 1224841; call rule not given here; also: actives are mostly falling curves and most rising ones were filed inactive; nearly all actives have a fitted effect of over 50% in size). In short, it runs like this: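 PGC/ERR cell line, 2,000 cells/well; 6 h pre-incubation 37 C/5% CO2; compounds (DMSO) pinned in; 18 h, 37 C; One-Glo, 30 min RT; luminescence.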

The nature of assay [10]: qHTS assay to identify small molecule agonists of the estrogen related receptor signaling pathway with the pleiotropic PPARgamma coactivator (PGC) from Tox21 10K library (AID 1224842). Also: nearly all actives have a fitted effect of over 15% in size. In outline:
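PGC/ERR reporter cells (NTP line) were seeded 2,000 per well, rested 6 h at 37 C/5% CO2, then pin-dosed with compounds in DMSO for 18 h at 37 C; luciferase read by One-Glo luminescence after 30 min at room temperature.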

Where “and” joins values, the source holds several entries; their conditions need not be identical. Equal entries are not always repeated. Results filed as inconclusive are left out. More than one record can exist for a structure, and the calls need not agree. Calls of active or inactive are those of the source. Unless noted, calls follow the shape of the dose curve; as a rule, active = well fitted curve in the direction sought with a large enough effect in the repeat runs; inconclusive = weak or mixed curves; inactive = no such curve, though single readings can be large; an effect the other way counts as inactive or inconclusive.
Potency is read from the fitted curve at half-maximal effect.

Chain of Nuclear receptor subfamily 1 group I member 3 (Homo sapiens) (Q14994 whole entry, looked up): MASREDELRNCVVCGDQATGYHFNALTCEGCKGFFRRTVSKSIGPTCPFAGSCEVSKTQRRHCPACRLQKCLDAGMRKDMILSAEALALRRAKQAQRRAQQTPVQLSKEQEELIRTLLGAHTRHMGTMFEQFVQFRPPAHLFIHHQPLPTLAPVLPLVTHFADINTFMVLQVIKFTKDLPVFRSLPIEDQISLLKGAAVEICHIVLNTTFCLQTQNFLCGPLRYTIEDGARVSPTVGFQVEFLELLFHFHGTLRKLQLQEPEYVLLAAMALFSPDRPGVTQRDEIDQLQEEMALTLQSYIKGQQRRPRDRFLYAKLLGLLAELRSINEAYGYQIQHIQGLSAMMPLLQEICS
Chain of Thyrotropin receptor (Homo sapiens) (P16473 whole entry, looked up): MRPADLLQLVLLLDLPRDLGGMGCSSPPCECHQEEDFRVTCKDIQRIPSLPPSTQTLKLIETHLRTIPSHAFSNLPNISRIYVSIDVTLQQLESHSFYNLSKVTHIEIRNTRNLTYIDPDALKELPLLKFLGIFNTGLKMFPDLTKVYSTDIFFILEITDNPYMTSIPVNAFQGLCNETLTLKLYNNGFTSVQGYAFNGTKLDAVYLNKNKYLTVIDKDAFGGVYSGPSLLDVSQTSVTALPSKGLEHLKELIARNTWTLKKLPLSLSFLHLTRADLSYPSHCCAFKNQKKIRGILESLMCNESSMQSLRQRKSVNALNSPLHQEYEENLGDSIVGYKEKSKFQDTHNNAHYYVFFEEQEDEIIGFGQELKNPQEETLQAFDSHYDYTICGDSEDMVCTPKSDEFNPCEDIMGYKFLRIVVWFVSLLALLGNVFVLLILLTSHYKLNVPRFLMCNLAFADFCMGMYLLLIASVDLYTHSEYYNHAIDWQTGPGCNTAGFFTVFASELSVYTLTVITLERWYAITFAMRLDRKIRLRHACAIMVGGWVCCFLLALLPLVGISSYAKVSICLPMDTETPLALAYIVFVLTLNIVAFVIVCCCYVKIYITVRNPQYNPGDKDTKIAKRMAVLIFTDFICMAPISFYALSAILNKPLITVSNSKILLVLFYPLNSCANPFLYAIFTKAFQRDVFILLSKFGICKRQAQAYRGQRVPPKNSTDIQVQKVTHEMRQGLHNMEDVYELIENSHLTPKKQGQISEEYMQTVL

Consider `CCCN`, for which the Potency entry in [1], in [2], in assay [3], in assay [4], in [5] and in assay [6] was “inactive” throughout.

For the molecule `Cc1ccn2nc(S(=O)(=O)Nc3c(F)cccc3F)nc2n1`, the Potency entry in [1], in [2], in assay [4], in assay [7], in assay [8] and in assay [5] was “inactive” in each case. Moreover, the Potency entry in [9], in assay [10] and in assay [6] was “inactive” in each case.

For `Nc1nc(N)nc(Cl)n1`, the Potency result in assay [1], in assay [2], in assay [3], in assay [4], in assay [8] and in assay [5] was “inactive” each time. Besides, in assay [6], the Potency entry is “inactive”.

As for `CCN(CC)CCc1c[nH]c2ccccc12`, the Potency entry in assay [1], in assay [2], in [3], in [4], in assay [5] and in [6] was “inactive” each time.

In the case of `[O]=[Cr](=[O])([OH])[O][Cr](=[O])(=[O])[OH]`, the Potency was 13.8 µM (active) and 24.3 µM (active) in assay [1]; 15.5 µM (active) and 15.3 µM (active) in [3]; 11 µM (active) and 9.67 µM (active) in [4]; 3.85 µM (active) in [5]. For the same molecule, the Potency entry in [2] and in assay [6] was “inactive” each time.

As for `O=C1C2(Cl)C3(Cl)C4(Cl)C(Cl)(Cl)C5(Cl)C3(Cl)C1(Cl)C5(Cl)C24Cl` (centres undefined), the Potency was 53.6 µM (active) and 58.5 µM (active) in [1]; 60.1 µM (active) in assay [4]; 23.9 µM (active) and 52.2 µM (active) in assay [7]; 47.8 µM (active) and 58.5 µM (active) in assay [5]; 53.6 µM (active) in assay [9]. For the same molecule, the Potency result in [2], in [8] and in assay [10] was “inactive” in each case.

For the molecule `CCC1(CC)C(=O)N=C(O)NC1=O`, the Potency result in assay [1], in assay [2], in [3], in [4], in assay [8] and in [5] was “inactive” in each case.

Regarding `CCN(CC)C(=S)S`, the Potency was 54.9 µM (active) and 13.6 µM (active) and 24.3 µM (active) in [1]; 54.9 µM (active) and 12.1 µM (active) and 19.3 µM (active) in assay [3]; 13.6 µM (active) and 17.2 µM (active) in assay [4]; 30.9 µM (active) and 6.08 µM (active) and 13.7 µM (active) in assay [5]. Also, the Potency result in [2] and in [6] was “inactive” throughout.

Consider `CCCCN(CCCC)C(=S)S`, for which the Potency entry in assay [1], in [2], in assay [3], in assay [4], in assay [5] and in assay [9] was “inactive” throughout. Also, the Potency result in [10] was “inactive”.

For the molecule `Brc1ccc(Oc2ccc(Br)cc2Br)c(Br)c1`, the Potency result in assay [1], in assay [4], in [7], in assay [5] and in [9] was “inactive” each time. Besides, the Potency in assay [2] is 35.6 µM (active); in assay [8], 54.5 µM (active).

In the case of `O=C(O)CCCCCCNC1c2ccccc2CCc2ccccc21`, the Potency entry in assay [1], in assay [2], in [3], in assay [4], in assay [5] and in assay [6] was “inactive” throughout.

`CCN(CC)C(=O)N[C@@H]1C=C2c3cccc4[nH]cc(c34)C[C@@H]2N(C)C1`: the Potency entry in assay [1], in assay [2], in [3], in assay [4], in assay [7] and in [5] was “inactive” each time. Besides, the Potency entry in assay [6] was “inactive”.

As to `COc1nc(C)nc(NC(=O)NS(=O)(=O)c2ccccc2Cl)n1`, the Potency result in assay [1], in assay [2], in [3], in assay [4], in assay [8] and in assay [5] was “inactive” throughout. In addition, the Potency entry in [9], in [10] and in [6] was “inactive” in each case.

With `N#CSCc1ccccc1`, the Potency result in [1], in assay [2], in [3], in assay [4], in assay [8] and in [6] was “inactive” in each case.

For `Fc1ccc(C(OCCN2CCN(CCCc3ccccc3)CC2)c2ccc(F)cc2)cc1`, the Potency in assay [1] is 26.6 µM (active); in assay [3], 21.1 µM (active); in [4], 21.1 µM (active); in assay [5] it was 26.6 µM (active); in assay [9], 11.9 µM (active). Further, the Potency result in assay [2], in [8], in assay [10] and in assay [6] was “inactive” throughout.

`CC1(C)C(C=C(Cl)Cl)C1C(=O)OC(C#N)c1ccc(F)c(Oc2ccccc2)c1` (centres undefined): the Potency result in [1], in [2], in [3], in [4], in [8] and in [5] was “inactive” each time. In addition, the Potency result in [9] and in assay [10] was “inactive” in each case.

With `Cc1nn(-c2cc(NS(C)(=O)=O)c(Cl)cc2Cl)c(=O)n1C(F)F`, the Potency entry in assay [1], in [2], in assay [3], in assay [4], in [5] and in assay [9] was “inactive” in each case. In addition, the Potency entry in assay [10] and in [6] was “inactive” each time.

With `CC1=C2C[C@H]3[C@@H](CC=C4C[C@@H](O)CC[C@@]43C)[C@@H]2CC[C@]12O[C@@H]1C[C@H](C)CN[C@H]1[C@H]2C`, the Potency in assay [1] and in assay [5] was 26.6 µM (active) throughout. For the same molecule, the Potency entry in assay [2], in [4], in assay [7], in assay [8] and in assay [6] was “inactive” in each case.

`Cc1cnc2c(C(=O)O)c(Cl)ccc2c1`: the Potency result in [1], in [2], in assay [3], in assay [4], in assay [5] and in assay [9] was “inactive” throughout. Besides, the Potency result in assay [10] is “inactive”.

For the molecule `c1ccc(N=NNc2ccccc2)cc1`, the Potency was 39.9 µM (active) and 27.3 µM (active) in assay [1]; 6.54 µM (active) and 6.33 µM (active) in assay [2]; 28.3 µM (active) and 27.3 µM (active) in [8]; 25.2 µM (active) and inactive in assay [10]. In addition, the Potency result in [3], in assay [4], in assay [5], in assay [9] and in [6] was “inactive” in each case.

`CC(Cc1ccccc1)N(C)Cc1ccco1` (centres undefined): the Potency result in assay [1], in assay [2], in assay [3], in assay [4], in [5] and in assay [6] was “inactive” in each case.

In the case of `O=C(NC(=O)c1ccccc1Cl)Nc1ccc(OC(F)(F)F)cc1`, the Potency entry in [1], in assay [2], in [3], in assay [4], in [8] and in assay [5] was “inactive” throughout. In addition, the Potency entry in [6] was “inactive”.

Turning to `ClC1(Cl)C2(Cl)C3(Cl)C4(Cl)C(Cl)(Cl)C5(Cl)C3(Cl)C1(Cl)C5(Cl)C24Cl` (centres undefined), the Potency result in assay [1], in [2], in assay [3], in assay [4], in [5] and in assay [9] was “inactive” throughout. Moreover, the Potency result in assay [10] and in assay [6] was “inactive” in each case.

`ClC(Cl)C(Cl)(Cl)Cl`: the Potency result in [1], in assay [2], in [3], in assay [4], in [5] and in [6] was “inactive” throughout.

`CC(Cl)CCl` (centres undefined): the Potency entry in assay [1], in assay [2], in assay [4], in assay [7], in assay [8] and in assay [5] was “inactive” each time. Also, in assay [6], the Potency result is “inactive”.

In the case of `CC(Cc1ccc(O)cc1)NCC(O)c1cc(O)cc(O)c1` (centres undefined), the Potency entry in assay [1], in [2], in assay [4], in assay [7], in [8] and in assay [5] was “inactive” in each case. Also, the Potency in assay [6] is 0.841 µM (active).

Take `O=[N+]([O-])c1ccccc1-c1ccccc1`: the Potency entry in [1], in assay [2], in assay [4], in assay [7], in [8] and in assay [5] was “inactive” in each case. Also, the Potency result in assay [9], in assay [10] and in [6] was “inactive” throughout.
